# Data published in the supplement of paper PMC11732987, “Enantioselective OTUD7B fragment discovery through chemoproteomics screening and high-throughput optimisation” (Communications Chemistry, 2025).
# Compound: ClCC(=O)N1CCc2scc(Br)c2C1
# Experiment: log2 ratio of Biotin-Ahx-Ub-VS probe labelling (compound/DMSO); higher = less target engagement, active = hit call of the paper (q ≤ 0.05, log2 ratio ≤ -1)
# Settings: compound concentration: 200uM; treatment time: 3 h
# How it was run: (§1)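 HEK293T lysate (495 µg per sample, in Tris/CHAPS/IGEPAL buffer with protease inhibitors) was treated in triplicate with compound at 50 or 200 µM or with DMSO for 3 h. It was then treated with Biotin-Ahx-Ub-VS (0.5 µM final) for 1 h. Labelled DUBs were NeutrAvidin-enriched, digested with LysC and trypsin, and run by diaPASEF LC-MS/MS. Median-normalised label-free quantities gave average log2 ratios compound/DMSO by unpaired t-test, using proteins with ≥2 unique peptides.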
# Chain of UniProt Q8N6M0 (Q8N6M0 whole entry): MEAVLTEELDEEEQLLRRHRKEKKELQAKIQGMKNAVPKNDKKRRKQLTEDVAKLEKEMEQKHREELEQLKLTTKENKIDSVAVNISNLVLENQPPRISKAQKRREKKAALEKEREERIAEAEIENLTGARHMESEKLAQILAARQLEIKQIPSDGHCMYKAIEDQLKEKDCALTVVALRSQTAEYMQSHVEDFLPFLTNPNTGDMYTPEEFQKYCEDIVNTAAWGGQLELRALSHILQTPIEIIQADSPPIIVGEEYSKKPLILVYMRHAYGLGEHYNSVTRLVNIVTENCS
# Chain of UniProt Q9UGI0 (Q9UGI0 whole entry): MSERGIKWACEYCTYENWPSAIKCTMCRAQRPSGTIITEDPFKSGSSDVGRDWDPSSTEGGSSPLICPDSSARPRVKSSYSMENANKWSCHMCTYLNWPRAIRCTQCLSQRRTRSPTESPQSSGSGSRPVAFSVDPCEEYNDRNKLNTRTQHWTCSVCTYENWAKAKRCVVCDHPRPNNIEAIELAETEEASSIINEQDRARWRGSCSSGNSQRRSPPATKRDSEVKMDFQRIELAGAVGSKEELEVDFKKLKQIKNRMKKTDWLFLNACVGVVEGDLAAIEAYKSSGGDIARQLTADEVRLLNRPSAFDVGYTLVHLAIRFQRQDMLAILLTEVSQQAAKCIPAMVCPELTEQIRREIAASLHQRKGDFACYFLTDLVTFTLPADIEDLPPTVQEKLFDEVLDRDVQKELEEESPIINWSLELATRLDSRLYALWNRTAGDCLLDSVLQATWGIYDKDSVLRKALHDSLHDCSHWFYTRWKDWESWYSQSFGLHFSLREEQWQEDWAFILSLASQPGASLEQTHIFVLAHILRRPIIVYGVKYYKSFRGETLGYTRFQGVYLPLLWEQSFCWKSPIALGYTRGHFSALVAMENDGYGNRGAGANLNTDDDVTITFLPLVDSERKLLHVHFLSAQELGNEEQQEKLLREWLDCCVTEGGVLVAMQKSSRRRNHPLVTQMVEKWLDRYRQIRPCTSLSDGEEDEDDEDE
# Chain of UniProt Q93008 (Q93008 whole entry): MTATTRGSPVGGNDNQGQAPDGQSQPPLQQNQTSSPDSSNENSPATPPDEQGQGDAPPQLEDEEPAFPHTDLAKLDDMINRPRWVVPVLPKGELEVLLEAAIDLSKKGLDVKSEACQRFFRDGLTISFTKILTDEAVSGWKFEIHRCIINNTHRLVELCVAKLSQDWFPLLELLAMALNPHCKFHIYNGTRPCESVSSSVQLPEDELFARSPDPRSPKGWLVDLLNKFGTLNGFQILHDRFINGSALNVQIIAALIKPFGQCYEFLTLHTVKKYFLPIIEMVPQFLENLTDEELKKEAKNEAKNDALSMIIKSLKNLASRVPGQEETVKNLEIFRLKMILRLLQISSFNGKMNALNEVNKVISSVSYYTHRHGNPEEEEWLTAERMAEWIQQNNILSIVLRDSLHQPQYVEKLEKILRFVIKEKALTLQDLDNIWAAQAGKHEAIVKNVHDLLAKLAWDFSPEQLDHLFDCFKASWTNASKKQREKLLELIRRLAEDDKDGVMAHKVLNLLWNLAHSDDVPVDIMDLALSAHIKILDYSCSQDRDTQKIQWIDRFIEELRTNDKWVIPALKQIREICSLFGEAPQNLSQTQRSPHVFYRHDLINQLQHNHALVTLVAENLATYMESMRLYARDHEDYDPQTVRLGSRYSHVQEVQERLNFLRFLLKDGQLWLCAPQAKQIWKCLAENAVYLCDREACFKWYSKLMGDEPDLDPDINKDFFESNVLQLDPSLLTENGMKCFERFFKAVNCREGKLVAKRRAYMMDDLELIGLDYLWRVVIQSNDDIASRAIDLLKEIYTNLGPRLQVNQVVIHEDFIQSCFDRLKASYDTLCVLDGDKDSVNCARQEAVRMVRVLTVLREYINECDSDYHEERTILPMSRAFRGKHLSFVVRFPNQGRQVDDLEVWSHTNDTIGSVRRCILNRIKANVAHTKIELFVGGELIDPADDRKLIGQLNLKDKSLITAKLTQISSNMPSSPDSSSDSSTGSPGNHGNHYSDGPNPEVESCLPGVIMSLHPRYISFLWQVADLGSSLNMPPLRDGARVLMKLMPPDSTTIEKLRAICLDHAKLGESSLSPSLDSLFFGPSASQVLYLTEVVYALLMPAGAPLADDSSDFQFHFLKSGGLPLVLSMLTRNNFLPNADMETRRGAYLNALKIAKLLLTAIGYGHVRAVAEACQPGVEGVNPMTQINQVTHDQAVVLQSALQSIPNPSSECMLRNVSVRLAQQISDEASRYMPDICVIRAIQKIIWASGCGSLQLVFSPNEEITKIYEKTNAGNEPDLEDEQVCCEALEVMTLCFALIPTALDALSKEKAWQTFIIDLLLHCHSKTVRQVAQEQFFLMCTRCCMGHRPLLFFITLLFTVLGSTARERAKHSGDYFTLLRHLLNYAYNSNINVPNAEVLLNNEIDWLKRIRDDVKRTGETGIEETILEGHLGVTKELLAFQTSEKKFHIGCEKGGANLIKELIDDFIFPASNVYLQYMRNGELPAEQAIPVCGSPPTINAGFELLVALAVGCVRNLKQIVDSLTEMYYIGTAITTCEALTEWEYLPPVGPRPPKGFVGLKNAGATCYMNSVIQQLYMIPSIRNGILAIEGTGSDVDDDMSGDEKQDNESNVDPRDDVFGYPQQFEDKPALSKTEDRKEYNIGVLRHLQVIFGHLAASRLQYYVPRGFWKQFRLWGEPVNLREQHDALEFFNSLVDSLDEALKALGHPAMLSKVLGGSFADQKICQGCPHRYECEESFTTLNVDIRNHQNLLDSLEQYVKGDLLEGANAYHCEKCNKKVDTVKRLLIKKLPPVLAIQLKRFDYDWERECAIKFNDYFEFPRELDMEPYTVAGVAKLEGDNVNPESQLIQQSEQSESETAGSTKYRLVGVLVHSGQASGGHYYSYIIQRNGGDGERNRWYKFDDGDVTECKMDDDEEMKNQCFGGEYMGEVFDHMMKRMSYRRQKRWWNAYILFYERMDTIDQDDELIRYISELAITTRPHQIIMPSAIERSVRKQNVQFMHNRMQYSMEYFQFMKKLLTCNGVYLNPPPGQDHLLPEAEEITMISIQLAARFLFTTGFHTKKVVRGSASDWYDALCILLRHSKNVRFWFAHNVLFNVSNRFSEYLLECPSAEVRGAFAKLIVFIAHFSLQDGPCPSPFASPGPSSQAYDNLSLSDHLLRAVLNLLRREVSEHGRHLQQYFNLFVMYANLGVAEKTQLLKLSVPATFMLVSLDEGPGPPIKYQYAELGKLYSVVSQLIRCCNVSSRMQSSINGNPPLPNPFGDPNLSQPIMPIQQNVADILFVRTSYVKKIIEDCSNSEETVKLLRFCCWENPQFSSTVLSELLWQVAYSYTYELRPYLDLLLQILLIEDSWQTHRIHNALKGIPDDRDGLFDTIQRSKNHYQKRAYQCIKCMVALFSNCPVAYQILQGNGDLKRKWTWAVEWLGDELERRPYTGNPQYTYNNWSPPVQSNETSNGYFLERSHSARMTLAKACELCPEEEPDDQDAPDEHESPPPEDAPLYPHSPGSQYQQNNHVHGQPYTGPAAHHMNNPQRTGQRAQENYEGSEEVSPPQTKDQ
# Chain of UniProt P51784 (P51784 whole entry): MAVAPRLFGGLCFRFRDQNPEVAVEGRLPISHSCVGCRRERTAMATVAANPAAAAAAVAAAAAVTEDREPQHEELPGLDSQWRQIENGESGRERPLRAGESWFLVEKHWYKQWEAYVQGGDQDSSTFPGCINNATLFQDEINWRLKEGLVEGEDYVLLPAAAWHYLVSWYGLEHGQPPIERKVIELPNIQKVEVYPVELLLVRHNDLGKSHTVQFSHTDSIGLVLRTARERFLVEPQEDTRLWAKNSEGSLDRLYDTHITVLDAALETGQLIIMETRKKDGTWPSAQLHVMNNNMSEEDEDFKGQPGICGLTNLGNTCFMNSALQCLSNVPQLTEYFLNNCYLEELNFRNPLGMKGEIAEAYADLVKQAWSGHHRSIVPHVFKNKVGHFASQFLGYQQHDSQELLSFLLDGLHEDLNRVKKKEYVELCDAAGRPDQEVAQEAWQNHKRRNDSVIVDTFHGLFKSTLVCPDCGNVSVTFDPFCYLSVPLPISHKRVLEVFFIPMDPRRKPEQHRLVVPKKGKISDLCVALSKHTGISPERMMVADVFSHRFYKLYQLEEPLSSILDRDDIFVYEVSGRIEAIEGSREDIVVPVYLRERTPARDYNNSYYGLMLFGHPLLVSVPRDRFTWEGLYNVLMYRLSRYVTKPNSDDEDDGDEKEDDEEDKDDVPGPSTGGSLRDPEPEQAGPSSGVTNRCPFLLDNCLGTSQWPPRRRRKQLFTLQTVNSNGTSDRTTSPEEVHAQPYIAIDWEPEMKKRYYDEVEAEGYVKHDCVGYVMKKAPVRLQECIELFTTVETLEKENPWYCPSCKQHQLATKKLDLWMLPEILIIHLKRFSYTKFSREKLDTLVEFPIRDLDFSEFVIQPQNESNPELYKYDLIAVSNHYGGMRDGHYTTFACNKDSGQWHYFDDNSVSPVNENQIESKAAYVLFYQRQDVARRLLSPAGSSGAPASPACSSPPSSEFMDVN
# Chain of UniProt Q92905 (Q92905 whole entry, looked up): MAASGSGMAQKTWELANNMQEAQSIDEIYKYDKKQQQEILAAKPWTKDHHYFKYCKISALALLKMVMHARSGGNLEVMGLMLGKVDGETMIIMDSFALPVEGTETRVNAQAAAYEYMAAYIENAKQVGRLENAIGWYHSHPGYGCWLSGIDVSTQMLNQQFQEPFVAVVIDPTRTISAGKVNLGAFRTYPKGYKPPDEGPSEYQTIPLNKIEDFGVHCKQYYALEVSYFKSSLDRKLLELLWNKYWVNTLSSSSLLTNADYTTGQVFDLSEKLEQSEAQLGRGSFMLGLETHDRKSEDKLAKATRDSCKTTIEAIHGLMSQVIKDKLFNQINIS
row,Target,log2 ratio of Biotin-Ahx-Ub-VS probe labelling
1,USP54 (UniProt Q70EL1),-2.07 (active)
2,UniProt Q5T2D3,0.0195 (inactive)
3,USP28 (UniProt Q96RU2),-1.28 (active)
4,UniProt Q70EL2,-0.868 (inactive)
5,USP22 (UniProt Q9UPT9),-0.362 (inactive)
6,OTUD6B (UniProt Q8N6M0),-1.1 (active)
7,EIF3F (UniProt O00303),-0.162 (inactive)
8,USP36 (UniProt Q9P275),0.122 (inactive)
9,USP16 (UniProt Q9Y5T5),0.00388 (inactive)
10,UCHL5 (UniProt Q9Y5K5),-0.74 (inactive)
11,OTUD7B (UniProt Q6GQQ9),-2.61 (active)
12,USP14 (UniProt P54578),-1 (active)
13,USP7 (UniProt Q93009),-2.08 (active)
14,USP34 (UniProt Q70CQ2),-0.0731 (inactive)
15,OTUB1 (UniProt Q96FW1),-0.0887 (inactive)
16,USP9X (UniProt Q93008),-1.13 (active)
17,COPS5 (UniProt Q92905),-0.704 (inactive)
18,USP10 (UniProt Q14694),0.0425 (inactive)
19,USP46 (UniProt P62068),-1.43 (active)
20,YOD1 (UniProt Q5VVQ6),-0.482 (inactive)
21,BAP1 (UniProt Q92560),-1.68 (active)
22,UniProt P51784,-0.573 (inactive)
23,USP25 (UniProt Q9UHP3),-0.242 (inactive)
24,UniProt Q9UGI0,-1.14 (active)

# Compound: ClCC(=O)NC(C1CCCC1)c1cccs1
# Experiment: as above
# Settings: compound concentration: 50uM; treatment time: 3 h
# How it was run: as §1
row,Target,log2 ratio of Biotin-Ahx-Ub-VS probe labelling
1,USP54 (UniProt Q70EL1),0.0591 (inactive)
2,UniProt Q5T2D3,-0.0592 (inactive)
3,USP28 (UniProt Q96RU2),-0.0425 (inactive)
4,UniProt Q70EL2,0.37 (inactive)
5,USP22 (UniProt Q9UPT9),-0.0796 (inactive)
6,OTUD6B (UniProt Q8N6M0),0.0378 (inactive)
7,EIF3F (UniProt O00303),0.0245 (inactive)
8,USP36 (UniProt Q9P275),-0.296 (inactive)
9,USP16 (UniProt Q9Y5T5),-0.325 (inactive)
10,UCHL5 (UniProt Q9Y5K5),-0.0991 (inactive)
11,OTUD7B (UniProt Q6GQQ9),-0.987 (inactive)
12,USP14 (UniProt P54578),-0.115 (inactive)
13,USP7 (UniProt Q93009),0.0363 (inactive)
14,USP34 (UniProt Q70CQ2),-0.0579 (inactive)
15,OTUB1 (UniProt Q96FW1),0.00867 (inactive)
16,USP9X (UniProt Q93008),-0.00568 (inactive)
17,COPS5 (UniProt Q92905),0.21 (inactive)
18,USP10 (UniProt Q14694),-0.148 (inactive)
19,USP46 (UniProt P62068),0.0547 (inactive)
20,YOD1 (UniProt Q5VVQ6),-0.11 (inactive)
21,BAP1 (UniProt Q92560),-0.924 (inactive)
22,UniProt P51784,0.0513 (inactive)
23,USP25 (UniProt Q9UHP3),-0.129 (inactive)
24,UniProt Q9UGI0,-0.0906 (inactive)

# Same assay, conditions: compound concentration: 200uM; treatment time: 3 h
row,Target,log2 ratio of Biotin-Ahx-Ub-VS probe labelling
1,USP54 (UniProt Q70EL1),0.198 (inactive)
2,UniProt Q5T2D3,-0.12 (inactive)
3,USP28 (UniProt Q96RU2),-0.313 (inactive)
4,UniProt Q70EL2,-0.115 (inactive)
5,USP22 (UniProt Q9UPT9),-0.154 (inactive)
6,OTUD6B (UniProt Q8N6M0),-0.153 (inactive)
7,EIF3F (UniProt O00303),-0.0374 (inactive)
8,USP36 (UniProt Q9P275),-0.0298 (inactive)
9,USP16 (UniProt Q9Y5T5),-0.246 (inactive)
10,UCHL5 (UniProt Q9Y5K5),-0.214 (inactive)
11,OTUD7B (UniProt Q6GQQ9),-2.95 (active)
12,USP14 (UniProt P54578),-0.1 (inactive)
13,USP7 (UniProt Q93009),-0.1 (inactive)
14,USP34 (UniProt Q70CQ2),-0.14 (inactive)
15,OTUB1 (UniProt Q96FW1),-0.00015 (inactive)
16,USP9X (UniProt Q93008),-0.248 (inactive)
17,COPS5 (UniProt Q92905),-0.0541 (inactive)
18,USP10 (UniProt Q14694),0.0706 (inactive)
19,USP46 (UniProt P62068),-0.255 (inactive)
20,YOD1 (UniProt Q5VVQ6),0.00107 (inactive)
21,BAP1 (UniProt Q92560),-2.92 (active)
22,UniProt P51784,-0.0659 (inactive)
23,USP25 (UniProt Q9UHP3),-0.557 (inactive)
24,UniProt Q9UGI0,0.116 (inactive)

# Compound: ClCC(=O)NC1CCCc2ccccc12
# Experiment: as above
# Settings: compound concentration: 50uM; treatment time: 3 h
# How it was run: as §1
row,Target,log2 ratio of Biotin-Ahx-Ub-VS probe labelling
1,USP54 (UniProt Q70EL1),-0.548 (inactive)
2,UniProt Q5T2D3,-0.177 (inactive)
3,USP28 (UniProt Q96RU2),-0.263 (inactive)
4,UniProt Q70EL2,0.0142 (inactive)
5,USP22 (UniProt Q9UPT9),-0.085 (inactive)
6,OTUD6B (UniProt Q8N6M0),-0.12 (inactive)
7,EIF3F (UniProt O00303),-0.228 (inactive)
8,USP36 (UniProt Q9P275),0.0611 (inactive)
9,USP16 (UniProt Q9Y5T5),-0.384 (inactive)
10,UCHL5 (UniProt Q9Y5K5),-0.182 (inactive)
11,OTUD7B (UniProt Q6GQQ9),-4.5 (active)
12,USP14 (UniProt P54578),-0.364 (inactive)
13,USP7 (UniProt Q93009),-0.0886 (inactive)
14,USP34 (UniProt Q70CQ2),-0.752 (inactive)
15,OTUB1 (UniProt Q96FW1),-0.212 (inactive)
16,USP9X (UniProt Q93008),-0.0287 (inactive)
17,COPS5 (UniProt Q92905),-0.103 (inactive)
18,USP10 (UniProt Q14694),-0.107 (inactive)
19,USP46 (UniProt P62068),-0.0934 (inactive)
20,YOD1 (UniProt Q5VVQ6),-0.158 (inactive)
21,BAP1 (UniProt Q92560),-0.474 (inactive)
22,UniProt P51784,0.0554 (inactive)
23,USP25 (UniProt Q9UHP3),-0.808 (inactive)
24,UniProt Q9UGI0,-0.0757 (inactive)
